Source: PubChem
Shown are actives, neighbours in structure and some others; about 0.43% of the full set was active somewhere.
Rtt109 HAT inh = inhibitors of C. albicans Rtt109/Vps75 HAT, primary screen, biochemical, ThioGlo CoA-SH fluorescence, plate reader. purified Rtt109/Vps75, 4 h. Histone acetyltransferase RTT109 (Candida albicans (strain SC5314 / ATCC MYA-2876)), …. inhibition, % at 34.9 µM. 330,000 tested, 0.16% active;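 active means inhibition of at least 50% in every replicate; inconclusive means best replicate reaches 50% inhibition but some replicates fall short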
PKA-R2B activ = activators of PKA-R2B holoenzyme, primary screen, biochemical, fluorescence polarization, Cy5-IP20, human; cAMP-dependent protein kinase catalytic subunit beta (Homo sapiens) + cAMP-dependent …; PKA-R2B holoenzyme dissociation; R2B truncated from residue 108, S112A mutant; 0% DMSO only, 100% 113 µM cGMP; activation, % at 11.4 µM; 340,000 tested, 0.079% active; AID 504700, 2011;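 active means activation above a cutoff set at the mean over all compounds plus 3 SD, cut at about 18% in these data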;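 further: higher means more holoenzyme dissociation and a rise in polarization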
HDAC3 inhib = HDAC3 deacetylase inhibitors, primary screen, biochemical, fluorescence, cell-free homogeneous; inhibition, % at 8.3 µM; 320,000 tested, 0.15% active; AID 2718, 2010; Histone deacetylase 3 (Homo sapiens), O15379; recombinant HDAC3, fluorogenic peptide/trypsin coupled; in the data active means inhibition above about 26%, passing the limit was not always enough; inconclusive means no clear call, values can overlap the other calls
Target sequence (O15379 whole entry, looked up): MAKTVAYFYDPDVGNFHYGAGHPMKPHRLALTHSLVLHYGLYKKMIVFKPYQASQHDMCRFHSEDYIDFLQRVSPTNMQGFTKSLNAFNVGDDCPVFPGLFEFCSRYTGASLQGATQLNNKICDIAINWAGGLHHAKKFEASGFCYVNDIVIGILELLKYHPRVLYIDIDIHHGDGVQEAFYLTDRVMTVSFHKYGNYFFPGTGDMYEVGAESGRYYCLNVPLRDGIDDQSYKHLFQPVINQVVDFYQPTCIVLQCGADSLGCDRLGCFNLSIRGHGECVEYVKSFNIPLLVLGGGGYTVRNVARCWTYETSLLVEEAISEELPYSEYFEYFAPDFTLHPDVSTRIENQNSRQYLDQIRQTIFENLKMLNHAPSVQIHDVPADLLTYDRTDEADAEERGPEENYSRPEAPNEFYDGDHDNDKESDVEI
PKA-R1A activ = activators of PKA-R1A holoenzyme, primary screen, biochemical, fluorescence polarization, Cy5-IP20, bovine R1A, mouse PKAc. PKA-R1A dissociation; scaled: DMSO 0%, 113 µM cGMP 100%. activation, % at 11.4 µM. 340,000 tested, 0.083% active;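 active means percent activation above the mean of all tested compounds plus 3 SD, cut at about 19% in these data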;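 further: higher means more PKAc released from R1A so a rise in polarization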
R1A FP artifact = FP signal interference without PKA proteins, confirmation, artefact control for PKA-R1A activator project, biochemical, fluorescence polarization, triplicate; AID 504799, 2011; 280 tested, 7% active; Cy5-IP20 peptide alone, fluorescence polarization artifact counterscreen; shares compounds with PKA-R1A activ; activation, % at 11.4 µM;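 active means mean activation over triplicate runs exceeds the adjusted cutoff derived for the parent primary screen, cut at about 19% in these data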;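 further: no PKA protein present so any polarization rise reflects compound interference; higher means stronger polarization artifact and likely false positive in parent screen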
PKA-R1A confirm = activators of PKA-R1A holoenzyme, confirmation, biochemical, fluorescence polarization, Cy5-IP20, triplicate | shares compounds with PKA-R1A activ | PKA-R1A holoenzyme dissociation | activation, % at 11.4 µM | 280 tested, 9% active | AID 504800, 2011;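 active means mean activation over replicate wells exceeds the adjusted hit threshold taken from the earlier primary screen, cut at about 20% in these data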
Hits are given with their value; . = inactive; ? = inconclusive; / = no result shown.

SMILES	Rtt109 HAT inh	PKA-R2B activ	HDAC3 inhib	PKA-R1A activ	R1A FP artifact	PKA-R1A confirm
CC(C)(C)S(=O)(=O)c1cnc(-c2ccccn2)nc1N	.	.	.	20	.	.
CCCCN1C(=O)C(=O)N(CC(=O)Nc2sc(CC)cc2C(=O)OCC)C1=O	.	.	.	.	/	/
Cc1cc(C)cc(SCc2noc(C(=O)NCc3ccccc3)c2C(=O)NCc2ccccc2)c1	.	.	.	.	/	/
COc1cccc(C(=O)N2CCN(C(=O)C3CCCO3)CC2)c1 (stereo not drawn)	.	.	/	20	.	.
N#C/C(=C/c1ccco1)C(N)=S	.	.	/	19	.	.
COCCNC(=S)N(C)[C@H]1C[C@H]2c3cc(-c4ccccc4)ccc3CCN2C(=O)[C@H]1[C@H](C)O	/	.	/	.	/	/
CCCCNS(=O)(=O)c1ccc(NC(=O)C(Sc2ccccc2)c2ccccc2)cc1 (stereo not drawn)	.	.	?	.	/	/
O=C1Nc2cc(C(=O)NCCCN3CCCC3)ccc2S/C1=C/c1ccccc1F	.	.	.	.	/	/
Cc1cc(S(=O)(=O)NC(C)c2nnc3ccccn23)ccc1Br (stereo not drawn)	.	.	.	.	/	/
O=S(=O)(c1ccc(Br)s1)N1CCN(CCc2ccccc2)CC1	.	.	.	19	.	.
COC(=O)N/N=C/c1cn(CCOc2ccc(OC)cc2)c2ccccc12	.	.	.	.	/	/
Cc1cc(C)c(OCCCn2ccnc2)c(C)c1	.	.	.	.	/	/
Cc1cc2occ(CC(=O)O)c2cc1C	.	.	.	.	/	/
Cn1c(SCC(=O)Nc2ccc3c(c2)OCCO3)nnc1-c1ccncc1	.	.	.	.	/	/
Cc1nc(CCNS(=O)(=O)c2cccs2)cs1	.	.	.	20	.	.
CCCn1c(SCC(=O)N2CCCC2)nc2c1c(=O)n(C)c(=O)n2C	.	.	.	21	.	.
CN(C)CCCCOc1cccc(Br)c1	.	.	.	23	.	.
Cc1cc(Br)c(NC(=O)CN2C(=O)NC3(CCOc4ccccc43)C2=O)c(Br)c1 (stereo not drawn)	/	.	/	20	.	.
c1ccc(Cn2nnnc2C(c2ccccn2)N2CCN(c3ccccc3)CC2)cc1 (stereo not drawn)	.	.	.	.	/	/
Cc1ccc(-n2ncc3c2CC(C)(C)CC3NC(=O)C2CCOCC2)cc1 (stereo not drawn)	.	.	.	.	/	/
CCN(CC(=O)Nc1c(F)cccc1F)C(=O)CCc1nc2sc3c(c2c(=O)[nH]1)CCCC3	.	.	/	.	/	/
O=C1NCCc2c1[nH]c1ccc([N+](=O)[O-])cc21	.	.	.	19	.	.
COCCN(CCOc1cc(C)cc(C)c1)Cc1ccc(Cl)cc1	.	.	.	20	.	.
CCCC1=C(C(=O)OCC)C(c2sccc2C)n2ncnc2N1 (stereo not drawn)	.	.	.	19	.	.
CC(NC(=O)C1CCCC1)C1CC2CCC1C2 (stereo not drawn)	.	.	.	20	.	.
SMILES	Rtt109 HAT inh	PKA-R2B activ	HDAC3 inhib	PKA-R1A activ	R1A FP artifact	PKA-R1A confirm
COc1cccc(CNCc2cc(OC)cc(OC)c2)c1	.	.	.	21	.	.
CC(C)[C@H](NS(=O)(=O)c1ccc2c(c1)OCCO2)C(=O)OCC(=O)Nc1ccccc1	.	.	.	19	.	.
Cc1c(C)n(Cc2ccc(F)cc2)c2ccc(C(=O)NCCCN3CCOCC3)cc12	.	.	.	.	/	/
Cc1cc(Br)c(NC(=O)CCNC(=O)OCc2ccccc2)cc1C	.	.	.	.	/	/
Oc1ccc2ccccc2c1/C=N/n1cnnc1	.	.	.	19	.	.
COc1cccc(CNCc2ccccc2OC)c1	.	.	.	.	/	/
CCOC(=O)N/N=C/c1ccc(N(CC)CC)cc1O	.	.	.	23	.	.
O=C(O)CCC(=O)NNC(=O)c1cccc(Cl)c1	.	.	.	.	/	/
CCC(O)(CC)C(=O)N(Nc1ccc(C)cc1)c1ccc(C)cc1	.	.	.	21	.	.
CCCn1c(CCC(=O)O)nc2cc(S(=O)(=O)N3CCCC3)ccc21	.	.	.	.	/	/
CCCC1=C(C(=O)OCC)C(c2ccc(O)cc2)n2ncnc2N1 (stereo not drawn)	.	.	.	.	/	/
CCOc1ccccc1OCC(=O)O	.	.	.	.	/	/
Cc1ccc(-c2ccc(=O)n(CCC(=O)NCc3ccccn3)n2)cc1	.	.	.	19	.	.
CCC(CO)n1cnnc1-c1ccncc1 (stereo not drawn)	.	.	.	20	.	.
O=C1N(C2CCCC2)C[C@@H]2C[C@@H](c3cccn3-c3nccs3)N3CCC[C@@]123	.	.	.	.	/	/
CN(C)CCOc1cc(Cl)cc(Cl)c1	.	.	.	.	/	/
O=C1Nc2ccccc2Cc2ccccc21	/	.	/	20	.	.
Cc1cc(SCC(=O)c2ccc(O)c(O)c2)n2nc(C)c(-c3ccccc3)c2n1	.	.	.	.	/	/
CC(=O)Nc1cc(C(N)=O)c(Cl)cc1Cl	.	.	.	.	/	/
Cc1cc(C(=O)COC(=O)c2ccc(CO)cc2)c(C)n1CC1COc2ccccc2O1 (stereo not drawn)	.	.	.	19	.	.
O=C1N(C2CCCC2)C[C@@H]2C[C@@H](c3cccn3-c3ccccn3)N3CCC[C@@]123	/	.	.	20	.	.
C[C@]12CC[C@@H]3c4ccc(O)cc4CC[C@H]3[C@@H]1CC[C@@H]2O	.	.	.	.	/	/
Cc1cccc(/C=N/n2c(-c3cc(-c4ccccc4)n[nH]3)n[nH]c2=S)c1	.	.	.	19	.	.
CC1=NN(c2ccccc2)C(c2ccco2)C1 (stereo not drawn)	.	.	/	20	.	.
CN(Cc1ccccc1)C(=O)C1CCN(S(=O)(=O)c2ccc(-n3cnnn3)cc2)CC1	.	.	.	21	.	.
Oc1ccccc1C=NN=Cc1c(O)ccc2ccccc12	.	.	/	.	/	/
